From PubChem BioAssay (Tox21)
Where “and” joins values, the source holds several entries; their conditions need not be identical. Equal values may be shown once. Results filed as inconclusive are left out. More than one record can exist for a structure, and the calls need not agree. Calls of active or inactive are those of the source. Unless noted, calls follow the shape of the dose curve; as a rule, active = well fitted curve in the direction sought with a large enough effect in the repeat runs; inconclusive = weak or mixed curves; inactive = no such curve, though single readings can be large; an effect the other way counts as inactive or inconclusive.

Experiments:
[1] = qHTS assay to identify small molecule antagonists of the sonic hedgehog signaling (Shh) pathway (AID 1259369; calls by dose curve; also: nearly all actives have a fitted effect of over 45% in size; also: potency is read from the fitted curve at half-maximal effect)
In short: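 Read-out is luminescence from a firefly luciferase gene controlled by the Gli1 response element, in 3T3Gli1-Luc cells pre-incubated 4hr then exposed to compounds and conditioned medium for 24hr.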

[2] = target: Estrogen receptor beta (Homo sapiens) (UniProt Q92731); assay: qHTS assay to identify small molecule agonists of the estrogen receptor beta (ER-beta) signaling pathway (AID 1259377; active = well fitted activation curve with a large enough effect in the signal ratio in the repeat runs, not every such curve was filed as active; the % refers to the signal ratio; also: potency is read from the fitted curve at half-maximal effect)
In short: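 HEK293T ER-beta-UAS-bla; 2% charcoal-stripped FBS; cells pre-incubated 6 hr, compound 16 hr, 37C/5% CO2; LiveBLAzer B/G FRET substrate 2 h RT; fluorescence intensity read.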

[3] = target: Estrogen receptor beta (Homo sapiens) (UniProt Q92731); assay: qHTS assay to identify small molecule antagonists of the estrogen receptor beta (ER-beta) signaling pathway (AID 1259378; active = well fitted inhibition curve with a large enough effect in the signal ratio in the repeat runs, not every such curve was filed as active; the % refers to the signal ratio; also: potency is read from the fitted curve at half-maximal effect)
In short: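 ER-beta-UAS-bla HEK293T (GripTite) cells in 2% charcoal-stripped FBS medium were preincubated 6 hr at 37C, dosed with compound, then stimulated with 1 nM E2 (final) for 16 hr; beta-lactamase reporter read by B/G FRET fluorescence after 2 hr substrate loading.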

[4] = qHTS assay to identify small molecule agonists of the androgen receptor (AR) signaling pathway in the presence of an antagonist - cell viability counter screen (AID 1259379); also: nearly all actives have a fitted effect of over 25% in size; also: potency is read from the fitted curve at half-maximal effect
In short: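 Each compound was tested at 15 concentrations on MDA-kb2 cells in the presence of 3.0uM nilutamide. Viability was measured by CellTiter-Fluor fluorescence after a 16 hr incubation at 37C in a CO2-free atmosphere.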

[5] = qHTS assay to identify small molecule agonists of the estrogen receptor beta (ER-beta) signaling pathway - cell viability counter screen (AID 1259380); also: nearly all actives have a fitted effect of over 30% in size
In short: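 Compounds dissolved in DMSO were pin-transferred onto ER-beta-UAS-bla HEK293T cells that had settled 6 hr, and exposure ran 16 hr at 37C. Following the reporter read, CellTiter-Glo luminescence after 30 min at room temperature indicated cytotoxicity.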

[6] = qHTS assay to identify small molecule antagonists of the estrogen receptor beta (ER-beta) signaling pathway - cell viability counter screen (AID 1259382); also: series mostly up to about 92 µM; nearly all actives have a fitted effect of over 55% in size
In short: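 CellTiter-Glo ATP luminescence measured after the LiveBLAzer read in the same wells; ER-beta-UAS-bla HEK293T cells, 16 hr compound treatment with 1nM 17-beta-estradiol agonist at 37C, 5% CO2.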

[7] = target: Estrogen receptor (Homo sapiens) (UniProt P03372); assay: qHTS assay to identify small molecule agonists of the estrogen receptor alpha (ER-alpha) signaling pathway in the presence of an antagonist (AID 1259383; calls by dose curve; also: top concentration of the series differs between compounds; nearly all actives have a fitted effect of over 15% in size)
In short: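 Luminescent ERE-luciferase reporter, VM7Luc4E2 cells (endogenous ER-alpha); 10.0nM ICI-182,780 final; 15-point compound titration; 22hr at 37C; ONE-Glo, 30min RT.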

[8] = qHTS assay to identify small molecule agonists or antagonists of the thyroid stimulating hormone receptor (TSHR) signaling pathway - wild type cell line counter screen (AID 1259384; calls by dose curve)
In short: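 Wild-type HEK293 cells were plated 18 h at 37 C/5% CO2, pin-dosed with compound plus Ro20-1724 medium, held 30 min at room temperature, then given cAMP-d2 and anti-cAMP-cryptate; fluorescence was read after 1 h. Fifteen concentrations, triplicate.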

[9] = target: Thyrotropin receptor (Homo sapiens) (UniProt P16473); assay: qHTS assay to identify small molecule antagonists of the thyroid stimulating hormone receptor (TSHR) signaling pathway (AID 1259385; calls by dose curve; also: nearly all actives have a fitted effect of over 20% in size; also: potency is read from the fitted curve at half-maximal effect)
In short: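 TSHR-HEK293 cells were plated and held 18 h at 37C/5% CO2, then given compound plus Ro20-1724 and stimulated with TSH at 1.5 ng/mL final. After 30 min at room temperature, cAMP was detected with cAMP-d2/anti-cAMP-cryptate (1 h) by fluorescence.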

[10] = qHTS assay to identify small molecule agonists of the estrogen receptor alpha (ER-alpha) signaling pathway in the presence of an antagonist - cell viability counter screen (AID 1259386);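 also: cells exposed to compounds for 22 h at 37 °C before the viability read; nearly all actives have a fitted effect of over 30% in size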; also: potency is read from the fitted curve at half-maximal effect
In short: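 Using estrogen-depleted VM7Luc4E2 cells, the 15-concentration compound series was applied together with 10.0nM ICI-182,780 and incubated 22hr at 37C/5% CO2. Cell viability was then scored by CellTiter-Fluor.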

[11] = target: Progesterone receptor (Homo sapiens) (UniProt P06401); assay: qHTS assay to identify small molecule agonists of the progesterone receptor (PR) signaling pathway (AID 1346784; calls by dose curve; also: nearly all actives have a fitted effect of over 30% in size; also: potency is read from the fitted curve at half-maximal effect)
In short: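 Beta-lactamase reporter read-out: after 16 hr compound treatment at 37C and a further 2 hr at room temperature with LiveBLAzer B/G FRET substrate, fluorescence was measured in PR-UAS-bla HEK 293T cells grown in 2% charcoal-stripped serum.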

[12] = target: Progesterone receptor (Homo sapiens) (UniProt P06401); assay: qHTS assay to identify small molecule antagonists of the progesterone receptor (PR) signaling pathway (AID 1346795; active = well fitted inhibition curve with a large enough effect in the signal ratio in the repeat runs, not every such curve was filed as active; the % refers to the signal ratio; also: potency is read from the fitted curve at half-maximal effect)
In short: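 Read-out is fluorescence from the LiveBLAzer B/G FRET substrate, cleaved by a UAS-controlled beta-lactamase in PR-UAS-bla HEK293T cells after 16 hr exposure to compound plus 1 nM promegestone (final), followed by 2 hr at room temperature.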

[13] = qHTS assay to identify small molecule antagonists of the progesterone receptor (PR) signaling pathway - cell viability counter screen (AID 1346798);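 also: HEK293T PR-UAS-bla cells stimulated with the agonist R5020; series mostly up to about 92 µM; nearly all actives have a fitted effect of over 50% in size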
In short: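 HEK293T PR-UAS-bla, 2% charcoal-stripped FBS; 4 hr pre-plate; cpd + R5020, 16 h 37C; LiveBLAzer read first; then CellTiter-Glo 30 min RT, luminescence.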

[14] = qHTS assay to identify small molecule agonists of the progesterone receptor (PR) signaling pathway - cell viability counter screen (AID 1346799; calls by dose curve; also: nearly all actives have a fitted effect of over 45% in size)
In short: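 Luminescence from CellTiter-Glo, added after the beta-lactamase FRET read in the same wells, gave cytotoxicity in PR-UAS-bla HEK293T cells treated with compounds for 16 hr at 37C.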

[15] = qHTS assay to identify small molecule antagonists of the TGF-beta/Smad signaling pathway - cell viability counter screen (AID 1346824); also: nearly all actives have a fitted effect of over 50% in size
In short: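 SBE-bla HEK 293T cells were plated overnight at 37 C, then given compounds in DMSO plus TGF-beta1 (added as 0.25 ng/mL solution) for 5 hr. After the bla read, CellTiter-Glo was added to the same wells and luminescence read after 30 min at room temperature.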

[16] = qHTS assay to identify small molecule agonists of the TGF-beta/Smad signaling pathway - cell viability counter screen (AID 1346829); also: top concentration of the series differs between compounds; nearly all actives have a fitted effect of over 45% in size
In short: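 CellTiter-Glo luminescence readout; SBE-bla HEK 293T cells, overnight plating, compound 5 hr at 37 C/5% CO2, then bla substrate 2 hr RT, then CellTiter-Glo 30 min RT.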

[17] = qHTS assay to identify small molecule agonists of the TGF-beta/Smad signaling pathway (AID 1346859; active = well fitted activation curve with a large enough effect in the signal ratio in the repeat runs, not every such curve was filed as active; the % refers to the signal ratio; also: series mostly up to about 77 µM)
In short: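 SBE-bla HEK 293T, 4,000 cells/well, plated o/n; cpd in DMSO, 5 hr, 37 C/5% CO2; B/G FRET substrate 2 hr RT; ex 405, em 460/530 nm.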

[18] = target: Thyrotropin-releasing hormone receptor (Homo sapiens) (UniProt P34981); assay: qHTS assay to identify small molecule antagonists of the thyrotropin-releasing hormone receptor (TRHR) signaling pathway (AID 1346877; active = well fitted inhibition curve with a large enough effect in the repeat runs, not every such curve was filed as active; also: series mostly up to about 51 µM)
In short: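 Calcium signal in dye-loaded TRHR/HEK293 cells; compounds added 5 min before TRH (1 nM final); fluorescence monitored 3 min at 1 s steps.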

[19] = target: Thyrotropin-releasing hormone receptor (Homo sapiens) (UniProt P34981); assay: qHTS assay to identify small molecule agonists of the thyrotropin-releasing hormone receptor (TRHR) signaling pathway (AID 1346891; calls by dose curve; also: series mostly up to about 58 µM)
In short: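 Intracellular calcium rise, read as fluorescence every second for 3 min, served as the agonist signal in dye-loaded HEK293 cells expressing TRHR; each compound ran at 15 concentrations in triplicate.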

[20] = target: Androgen receptor (Homo sapiens) (UniProt P10275); assay: qHTS assay to identify small molecule agonists of the androgen receptor (AR) signaling pathway in the presence of an antagonist (AID 1259381; calls by dose curve; also: nearly all actives have a fitted effect of over 15% in size; also: potency is read from the fitted curve at half-maximal effect)
In short: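 Plated MDA-kb2 cells (3,000/well) were pre-incubated 5hr, given nilutamide (3.0uM final) or buffer, then dosed with compounds in DMSO at 15 concentrations. Luciferase activity was quantified by luminescence after 16hr at 37C.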

Measured: Potency

Progesterone receptor (Homo sapiens), sequence (P06401 whole entry, looked up): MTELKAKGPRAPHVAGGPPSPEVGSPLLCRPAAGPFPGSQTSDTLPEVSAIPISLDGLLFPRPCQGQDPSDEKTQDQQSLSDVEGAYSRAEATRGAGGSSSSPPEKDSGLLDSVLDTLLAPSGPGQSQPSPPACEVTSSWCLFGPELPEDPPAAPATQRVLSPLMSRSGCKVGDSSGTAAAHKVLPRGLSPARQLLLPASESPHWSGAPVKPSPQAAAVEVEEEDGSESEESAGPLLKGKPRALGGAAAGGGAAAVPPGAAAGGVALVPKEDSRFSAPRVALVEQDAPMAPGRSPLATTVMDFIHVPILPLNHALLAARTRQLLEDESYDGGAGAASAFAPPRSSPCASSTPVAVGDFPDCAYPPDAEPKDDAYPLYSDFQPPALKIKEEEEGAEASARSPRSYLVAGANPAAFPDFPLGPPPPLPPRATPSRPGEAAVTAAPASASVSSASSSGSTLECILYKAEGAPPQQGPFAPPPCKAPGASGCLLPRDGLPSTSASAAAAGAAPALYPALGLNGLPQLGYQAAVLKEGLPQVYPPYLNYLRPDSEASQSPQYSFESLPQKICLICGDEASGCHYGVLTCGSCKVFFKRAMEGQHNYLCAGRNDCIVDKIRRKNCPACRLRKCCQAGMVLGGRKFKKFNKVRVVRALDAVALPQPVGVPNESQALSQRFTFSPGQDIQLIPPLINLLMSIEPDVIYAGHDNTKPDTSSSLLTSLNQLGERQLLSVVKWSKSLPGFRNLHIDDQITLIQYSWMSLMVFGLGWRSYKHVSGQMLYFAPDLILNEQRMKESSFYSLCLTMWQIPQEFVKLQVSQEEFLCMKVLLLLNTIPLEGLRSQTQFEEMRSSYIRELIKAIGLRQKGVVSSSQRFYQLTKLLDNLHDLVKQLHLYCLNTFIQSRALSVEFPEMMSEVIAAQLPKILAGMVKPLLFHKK
Thyrotropin-releasing hormone receptor (Homo sapiens), sequence (P34981 whole entry, looked up): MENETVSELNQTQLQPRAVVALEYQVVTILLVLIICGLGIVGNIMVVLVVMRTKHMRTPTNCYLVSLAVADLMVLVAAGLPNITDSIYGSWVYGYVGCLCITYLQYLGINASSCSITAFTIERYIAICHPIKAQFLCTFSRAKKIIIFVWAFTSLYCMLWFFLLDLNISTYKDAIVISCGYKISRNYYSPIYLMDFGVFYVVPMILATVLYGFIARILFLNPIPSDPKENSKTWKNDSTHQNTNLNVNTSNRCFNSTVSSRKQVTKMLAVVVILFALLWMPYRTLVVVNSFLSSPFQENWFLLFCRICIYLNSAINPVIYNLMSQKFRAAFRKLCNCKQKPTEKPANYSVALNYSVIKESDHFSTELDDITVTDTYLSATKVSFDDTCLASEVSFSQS
Thyrotropin receptor (Homo sapiens), sequence (P16473 whole entry, looked up): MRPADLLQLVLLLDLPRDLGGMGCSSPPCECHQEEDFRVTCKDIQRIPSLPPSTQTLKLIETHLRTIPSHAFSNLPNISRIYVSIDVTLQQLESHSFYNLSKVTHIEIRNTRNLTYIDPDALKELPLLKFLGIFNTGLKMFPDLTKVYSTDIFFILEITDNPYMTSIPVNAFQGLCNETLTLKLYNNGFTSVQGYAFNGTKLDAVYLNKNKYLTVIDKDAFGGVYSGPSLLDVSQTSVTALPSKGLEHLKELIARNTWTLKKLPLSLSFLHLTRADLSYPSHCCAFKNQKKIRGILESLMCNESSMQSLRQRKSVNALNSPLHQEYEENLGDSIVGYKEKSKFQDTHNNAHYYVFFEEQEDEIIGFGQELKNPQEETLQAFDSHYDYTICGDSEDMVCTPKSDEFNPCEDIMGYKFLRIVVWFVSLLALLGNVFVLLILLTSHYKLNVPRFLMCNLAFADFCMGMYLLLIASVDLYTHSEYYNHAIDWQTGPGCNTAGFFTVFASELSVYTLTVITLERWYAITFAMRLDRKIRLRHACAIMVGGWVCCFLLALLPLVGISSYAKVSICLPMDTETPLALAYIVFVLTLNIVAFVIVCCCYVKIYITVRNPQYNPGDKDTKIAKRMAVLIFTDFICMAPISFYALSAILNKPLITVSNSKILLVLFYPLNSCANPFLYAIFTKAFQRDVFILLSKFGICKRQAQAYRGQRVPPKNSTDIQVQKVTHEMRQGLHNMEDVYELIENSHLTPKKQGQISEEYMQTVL
Estrogen receptor (Homo sapiens), sequence (P03372 whole entry, looked up): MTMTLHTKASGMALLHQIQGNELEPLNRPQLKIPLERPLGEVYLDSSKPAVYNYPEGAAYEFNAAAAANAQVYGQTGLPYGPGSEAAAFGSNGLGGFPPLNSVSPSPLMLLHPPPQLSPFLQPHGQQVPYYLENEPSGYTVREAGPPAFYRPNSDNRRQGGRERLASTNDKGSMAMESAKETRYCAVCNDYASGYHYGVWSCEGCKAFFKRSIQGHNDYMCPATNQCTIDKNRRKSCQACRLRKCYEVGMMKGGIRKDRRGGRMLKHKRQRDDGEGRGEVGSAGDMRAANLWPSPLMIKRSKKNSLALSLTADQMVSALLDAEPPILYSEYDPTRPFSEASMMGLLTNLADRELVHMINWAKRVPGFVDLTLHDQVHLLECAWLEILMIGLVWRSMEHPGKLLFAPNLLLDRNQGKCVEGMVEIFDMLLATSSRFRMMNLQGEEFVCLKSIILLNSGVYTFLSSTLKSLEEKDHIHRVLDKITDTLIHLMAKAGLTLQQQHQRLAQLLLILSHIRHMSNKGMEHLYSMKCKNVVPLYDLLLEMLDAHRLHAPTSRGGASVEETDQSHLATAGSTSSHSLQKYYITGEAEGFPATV
Androgen receptor (Homo sapiens), sequence (P10275 whole entry, looked up): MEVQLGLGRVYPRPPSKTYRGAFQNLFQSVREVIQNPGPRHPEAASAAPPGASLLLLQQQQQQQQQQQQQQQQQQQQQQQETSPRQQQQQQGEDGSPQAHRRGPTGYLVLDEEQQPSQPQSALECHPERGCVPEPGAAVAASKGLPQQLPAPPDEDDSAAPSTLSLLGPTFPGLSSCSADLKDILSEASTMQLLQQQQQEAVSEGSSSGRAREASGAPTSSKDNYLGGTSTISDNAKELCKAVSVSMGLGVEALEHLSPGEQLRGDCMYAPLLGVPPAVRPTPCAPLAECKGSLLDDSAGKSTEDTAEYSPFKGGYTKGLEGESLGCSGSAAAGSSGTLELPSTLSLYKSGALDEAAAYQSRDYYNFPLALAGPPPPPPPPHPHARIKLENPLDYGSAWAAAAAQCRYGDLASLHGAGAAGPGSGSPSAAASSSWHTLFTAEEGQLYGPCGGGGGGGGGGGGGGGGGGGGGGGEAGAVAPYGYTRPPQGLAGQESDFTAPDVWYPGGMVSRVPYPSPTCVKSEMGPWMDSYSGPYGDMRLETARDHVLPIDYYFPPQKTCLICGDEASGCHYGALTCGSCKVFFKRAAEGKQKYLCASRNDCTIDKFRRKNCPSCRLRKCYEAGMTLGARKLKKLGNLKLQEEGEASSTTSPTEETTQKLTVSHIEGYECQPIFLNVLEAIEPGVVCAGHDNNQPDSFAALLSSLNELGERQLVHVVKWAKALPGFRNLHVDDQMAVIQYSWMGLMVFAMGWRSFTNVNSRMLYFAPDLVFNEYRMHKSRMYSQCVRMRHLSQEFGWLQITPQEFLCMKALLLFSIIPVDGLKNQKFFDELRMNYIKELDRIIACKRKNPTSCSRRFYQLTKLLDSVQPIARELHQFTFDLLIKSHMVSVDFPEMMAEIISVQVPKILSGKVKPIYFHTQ
Estrogen receptor beta (Homo sapiens), sequence (Q92731 whole entry, looked up): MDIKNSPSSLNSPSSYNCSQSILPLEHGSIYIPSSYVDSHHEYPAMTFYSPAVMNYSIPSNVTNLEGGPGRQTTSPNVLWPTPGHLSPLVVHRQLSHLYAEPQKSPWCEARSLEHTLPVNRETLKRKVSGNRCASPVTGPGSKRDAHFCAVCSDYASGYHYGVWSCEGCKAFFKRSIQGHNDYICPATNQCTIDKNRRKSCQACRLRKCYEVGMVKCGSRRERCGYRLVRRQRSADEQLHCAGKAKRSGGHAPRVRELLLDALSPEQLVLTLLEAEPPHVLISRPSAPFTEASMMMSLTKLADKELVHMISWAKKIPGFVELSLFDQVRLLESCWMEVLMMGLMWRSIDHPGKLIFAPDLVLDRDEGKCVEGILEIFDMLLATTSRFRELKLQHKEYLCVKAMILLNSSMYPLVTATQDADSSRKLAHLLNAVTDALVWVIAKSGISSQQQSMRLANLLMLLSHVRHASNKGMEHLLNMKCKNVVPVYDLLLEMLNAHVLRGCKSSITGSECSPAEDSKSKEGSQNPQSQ

CN(C)/N=N/c1nc[nH]c1C(N)=O
not listed: [20]
inactive: all other assays above

CC(=O)OC(C)C
not listed: [8] | [16] | [18] | [20]
inactive: all other assays above

CN(C)C
not listed: [8] | [9] | [16] | [18] | [19] | [20]
inactive: all other assays above

CC1=CC(C)(C)Nc2ccccc21
not listed: [8] | [9] | [20]
inactive: all other assays above

C=C1C[C@H]2[C@@H]3C=C(C)C4=CC(=O)CC[C@]4(C)[C@H]3CC[C@]2(C)[C@@]1(OC(C)=O)C(C)=O
19.7 µM (active) and inactive: [1]
active: [20] 39.4 nM and 59.6 nM
not listed: [8] | [9] | [11] | [13] | [14] | [18]
inactive: all other assays above

c1ccc2c(c1)ccc1ncccc12
not listed: [12]
inactive: all other assays above

CCc1cccc2c3c([nH]c12)C(CC)(CC(=O)O)OCC3 (stereo not drawn)
not listed: [16] | [18] | [19]
inactive: all other assays above

NCCOCCO
not listed: [8] | [9] | [20]
inactive: all other assays above

OC[C@H]1O[C@@H]2O[C@H]3[C@H](O)[C@@H](O)[C@@H](O[C@H]4[C@H](O)[C@@H](O)[C@@H](O[C@H]5[C@H](O)[C@@H](O)[C@@H](O[C@H]6[C@H](O)[C@@H](O)[C@@H](O[C@H]7[C@H](O)[C@@H](O)[C@@H](O[C@H]1[C@H](O)[C@H]2O)O[C@@H]7CO)O[C@@H]6CO)O[C@@H]5CO)O[C@@H]4CO)O[C@@H]3CO
inactive and 22.9 µM (active): [12]
inactive and 9.13 µM (active): [1]
not listed: [14] | [18] | [20]
inactive: all other assays above

CC(C)=CCO
not listed: [8] | [16] | [18] | [20]
inactive: all other assays above

c1ccc2c(c1)[nH]c1ccccc12
active: [12] 26.8 µM
not listed: [8] | [9]
inactive: all other assays above

O=C(O)COCCN1CCN(C(c2ccccc2)c2ccc(Cl)cc2)CC1 (stereo not drawn)
not listed: [18] | [20]
inactive: all other assays above

CCO[Si](CCCNC(N)=O)(OCC)OCC
not listed: [18] | [19] | [20]
inactive: all other assays above

C1COCCN1
not listed: [18] | [19] | [20]
inactive: all other assays above

CCC/C=C/C=O
not listed: [13] | [18] | [20]
inactive: all other assays above

CC(=O)O[C@]1(C(C)=O)CC[C@H]2[C@@H]3C=C(Cl)C4=CC(=O)CC[C@]4(C)[C@H]3CC[C@@]21C
active: [9] 29.8 µM
not listed: [11] | [14] | [17] | [20]
inactive: all other assays above

NCCS(=O)(=O)O
25.3 µM (active) and inactive: [4] | [10]
not listed: [8] | [16] | [18] | [20]
inactive: all other assays above

Clc1ccc(Sc2cc(Cl)c(Cl)cc2Cl)cc1
active: [12] 24.3 µM
not listed: [7] | [16] | [18] | [20]
inactive: all other assays above

[O-]/[N+](=N\O)c1ccccc1
not listed: [12] | [18] | [20]
inactive: all other assays above

COC(=O)CC(=O)OC
not listed: [20]
inactive: all other assays above

Nc1cc([N+](=O)[O-])ccc1C(=O)O
not listed: [20]
inactive: all other assays above

CC(=O)[C@@]1(O)CC[C@H]2[C@@H]3C[C@H](C)C4=CC(=O)C=C[C@]4(C)[C@@]3(F)[C@@H](O)C[C@@]21C
6.11 µM (active) and inactive: [1]
active: [11] 61.1 nM and 168 nM
not listed: [8] | [9] | [20]
inactive: all other assays above

COc1ccc2nc(N)sc2c1
not listed: [9] | [16] | [18] | [19]
inactive: all other assays above

FC(F)(F)C(Cl)Br (stereo not drawn)
not listed: [8] | [18] | [19] | [20]
inactive: all other assays above

O=C(O)CCCC(=O)O
30 µM (active) and inactive: [2]
not listed: [18] | [20]
inactive: all other assays above

O=Cc1ccccc1C=O
54.5 µM (active) and inactive: [3]
2.43 µM (active) and inactive: [1]
not listed: [8] | [16]
inactive: all other assays above

CCCCCCCCCCCCCO
not listed: [8] | [9] | [18] | [20]
inactive: all other assays above

CCCCCCCC/C=C\CCCCCCCC(=O)O
not listed: [11] | [12] | [18] | [20]
inactive: all other assays above
